# Test results taken from PubChem BioAssay (Tox21).
# Records with an inconclusive call do not appear. Where a call stands in place of a potency, no number is given. Unmarked numbers belong to inactive results. Calls of active or inactive are those of the source. Unless noted, calls follow the shape of the dose curve; as a rule, active = well fitted curve in the direction sought with a large enough effect in the repeat runs; inconclusive = weak or mixed curves; inactive = no such curve, though single readings can be large; an effect the other way counts as inactive or inconclusive.
# Experiments:
# [1] = qHTS assay to identify small molecule antagonists of the estrogen related receptor (ERR) signaling pathway from Tox21 library - cell viability counter screen (AID 1224834); also: nearly all actives have a fitted effect of over 30% in size; also: potency is read from the fitted curve at half-maximal effect
# How it was run: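 In this quantitative HTS format, ERR cells receive compounds in DMSO and are incubated for 17.5 h at 37 C. Live-cell protease activity is then detected with CellTiter-Fluor.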
# [2] = target: Luciferin 4-monooxygenase (Photinus pyralis) (UniProt P08659); assay: qHTS assay to identify small molecule inhibitors of firefly luciferase (AID 1224835); also: series mostly up to about 120 µM; nearly all actives have a fitted effect of over 25% in size
# Sequence of Luciferin 4-monooxygenase (Photinus pyralis) (P08659 whole entry, looked up): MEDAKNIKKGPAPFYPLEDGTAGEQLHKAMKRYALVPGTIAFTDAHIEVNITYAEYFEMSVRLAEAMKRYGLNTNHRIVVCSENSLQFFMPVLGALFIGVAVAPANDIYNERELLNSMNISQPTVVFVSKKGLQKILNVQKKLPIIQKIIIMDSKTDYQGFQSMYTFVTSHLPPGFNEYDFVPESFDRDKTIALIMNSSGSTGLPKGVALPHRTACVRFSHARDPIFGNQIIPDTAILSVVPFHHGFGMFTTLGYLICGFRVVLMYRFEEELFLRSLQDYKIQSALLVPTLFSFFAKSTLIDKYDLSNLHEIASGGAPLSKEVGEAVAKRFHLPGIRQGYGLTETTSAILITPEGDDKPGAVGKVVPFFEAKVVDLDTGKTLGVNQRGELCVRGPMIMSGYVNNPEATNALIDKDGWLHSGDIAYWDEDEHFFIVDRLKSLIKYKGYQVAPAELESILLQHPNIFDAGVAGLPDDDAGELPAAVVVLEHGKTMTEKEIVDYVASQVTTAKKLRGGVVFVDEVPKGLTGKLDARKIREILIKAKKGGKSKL
# How it was run: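 Inhibition of purified Photinus luciferase is measured by luminescence. Substrate levels (D-luciferin, ATP) sit at their KM values. Each compound is tested in a concentration series.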
# [3] = qHTS assay to identify small molecule agonists of the constitutive androstane receptor (CAR) signaling pathway - cell viability counter screen (AID 1224836); also: nearly all actives have a fitted effect of over 45% in size; also: potency is read from the fitted curve at half-maximal effect; as to viability change, negative = cytotoxic: series mostly up to about 92 µM
# How it was run: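 HepG2-CYP2B6-hCAR, 2500 cells/well, 4 h pre-incubation; cpd 15 conc + PK11195 0.75 uM final; 23 h, 37 C/5% CO2; CellTiter-Fluor, fluorescence.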
# [4] = qHTS assay to identify small molecule antagonists of the constitutive androstane receptor (CAR) signaling pathway - cell viability counter screen (AID 1224837); also: nearly all actives have a fitted effect of over 45% in size; also: potency is read from the fitted curve at half-maximal effect; as to activity change, negative = cytotoxicity: series mostly up to about 92 µM
# How it was run: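 In quantitative HTS format, compounds at 15 concentrations were applied to HepG2 cells double-transfected with hCAR and CYP2B6-2.2kb under 50 nM CITCO stimulation; live-cell protease activity was read after 23 hr via CellTiter-Fluor.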
# [5] = target: Nuclear receptor subfamily 1 group I member 3 (Homo sapiens) (UniProt Q14994); assay: qHTS assay to identify small molecule antagonists of the constitutive androstane receptor (CAR) signaling pathway (AID 1224838); also: nearly all actives have a fitted effect of over 40% in size; also: potency is read from the fitted curve at half-maximal effect
# Sequence of Nuclear receptor subfamily 1 group I member 3 (Homo sapiens) (Q14994 whole entry, looked up): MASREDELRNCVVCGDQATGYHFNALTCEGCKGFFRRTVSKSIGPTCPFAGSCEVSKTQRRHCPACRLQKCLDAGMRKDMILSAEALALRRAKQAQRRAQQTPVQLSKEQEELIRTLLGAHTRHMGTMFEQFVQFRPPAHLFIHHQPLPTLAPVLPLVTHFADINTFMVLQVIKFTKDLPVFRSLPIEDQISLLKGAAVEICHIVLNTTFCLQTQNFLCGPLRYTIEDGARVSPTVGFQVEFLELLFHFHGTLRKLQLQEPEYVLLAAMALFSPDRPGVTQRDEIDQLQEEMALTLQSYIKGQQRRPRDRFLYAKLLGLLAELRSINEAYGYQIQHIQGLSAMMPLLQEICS
# How it was run: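 CITCO-stimulated (50 nM final) HepG2 cells stably transfected with hCAR and CYP2B6-2.2kb luciferase were exposed to compounds at 15 concentrations for 24 h at 37 C/5% CO2. A luciferase reagent was added and luminescence recorded after 30 min.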
# [6] = target: Nuclear receptor subfamily 1 group I member 3 (Homo sapiens) (UniProt Q14994); assay: qHTS assay to identify small molecule agonists of the constitutive androstane receptor (CAR) signaling pathway (AID 1224839); also: nearly all actives have a fitted effect of over 15% in size; also: potency is read from the fitted curve at half-maximal effect
# How it was run: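 HepG2-CYP2B6-hCAR cells, 2500/well, 4 h pre-incubation; compounds 15 conc.; PK11195 0.75 uM final; 24 h, 37 C/5% CO2; ONE-Glo luciferase read.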
# [7] = qHTS assay to identify small molecule antagonists of the estrogen related receptor signaling pathway with the pleiotropic PPARgamma coactivator (PGC) from Tox21 10K library - cell viability counter screen (AID 1224840; active = well fitted cell-killing curve with a large enough effect in the repeat runs, not every such curve was filed as active; also: nearly all actives have a fitted effect of over 40% in size; also: potency is read from the fitted curve at half-maximal effect)
# How it was run: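 Viability counter screen, PGC/ERR cells: 17.5 h compound exposure at 37 C, CellTiter-Fluor fluorescence endpoint.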
# [8] = qHTS assay to identify small molecule antagonists of the estrogen related receptor signaling pathway with the pleiotropic PPARgamma coactivator (PGC) from Tox21 10K library (AID 1224841; call rule not given here; also: actives are mostly falling curves and most rising ones were filed inactive; nearly all actives have a fitted effect of over 50% in size; also: potency is read from the fitted curve at half-maximal effect; as to activity, negative = inhibition: series mostly up to about 92 µM)
# How it was run: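 In the PGC/ERR line, DMSO solutions of test chemicals are pin-delivered to 2,000 cells/well six hours after dispensing. Following eighteen hours' incubation, One-Glo reagent is added and luminescence recorded.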
# [9] = qHTS assay to identify small molecule agonists of the estrogen related receptor signaling pathway with the pleiotropic PPARgamma coactivator (PGC) from Tox21 10K library (AID 1224842); also: nearly all actives have a fitted effect of over 15% in size
# How it was run: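 Luminescence from One-Glo (30 min, room temperature) measured after PGC/ERR cells had 18 h at 37 C with pinned compound (23 nL in DMSO). Cells had been seeded at 2,000 per well and pre-incubated 6 h.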
# [10] = target: Thyrotropin receptor (Homo sapiens) (UniProt P16473); assay: qHTS assay to identify small molecule agonists of the thyroid stimulating hormone receptor (TSHR) signaling pathway (AID 1224843; calls by dose curve; also: nearly all actives have a fitted effect of over 45% in size)
# Sequence of Thyrotropin receptor (Homo sapiens) (P16473 whole entry, looked up): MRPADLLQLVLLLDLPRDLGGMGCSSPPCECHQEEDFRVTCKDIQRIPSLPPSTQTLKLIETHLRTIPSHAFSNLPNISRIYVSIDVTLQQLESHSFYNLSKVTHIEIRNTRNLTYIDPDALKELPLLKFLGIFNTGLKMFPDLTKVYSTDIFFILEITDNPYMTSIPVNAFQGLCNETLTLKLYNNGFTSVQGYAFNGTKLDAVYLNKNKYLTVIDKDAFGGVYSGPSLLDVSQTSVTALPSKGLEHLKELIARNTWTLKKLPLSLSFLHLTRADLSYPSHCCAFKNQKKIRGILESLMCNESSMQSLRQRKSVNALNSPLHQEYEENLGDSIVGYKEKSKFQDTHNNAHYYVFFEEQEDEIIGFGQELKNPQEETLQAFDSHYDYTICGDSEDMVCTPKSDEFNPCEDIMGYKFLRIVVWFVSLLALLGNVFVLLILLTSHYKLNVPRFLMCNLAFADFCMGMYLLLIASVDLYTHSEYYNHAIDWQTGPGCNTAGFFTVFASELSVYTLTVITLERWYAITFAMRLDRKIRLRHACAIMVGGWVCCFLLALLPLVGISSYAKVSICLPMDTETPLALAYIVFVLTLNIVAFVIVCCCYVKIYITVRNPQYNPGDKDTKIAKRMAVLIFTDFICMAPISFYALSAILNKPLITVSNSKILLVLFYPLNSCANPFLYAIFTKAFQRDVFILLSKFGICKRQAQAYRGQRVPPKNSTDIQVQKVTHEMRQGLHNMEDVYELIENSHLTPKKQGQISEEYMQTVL
# How it was run: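 Agonist activity read as cAMP rise via d2/cryptate HTRF competition, 1 h room-temperature detection, in HEK293 cells expressing TSHR. Fifteen-point titrations, each run in triplicate, with a 30 min room-temperature incubation beforehand.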
smiles,measurement,setting,value
C#Cc1cccc(Nc2ncnc3cc(OCCOC)c(OCCOC)cc23)c1,Potency,[1],8.41 µM (active)
same,Potency,[2],inactive
same,Potency,[3],inactive
same,Potency,[4],inactive
same,Potency,[5],inactive
same,Potency,[6],7.5 µM (active)
same,Potency,[7],inactive
same,Potency,[8],8.41 µM (active)
same,Potency,[9],inactive
CN(C)c1ccc(CCO)cc1,Potency,[1],inactive
same,Potency,[2],inactive
same,Potency,[3],inactive
same,Potency,[4],inactive
same,Potency,[5],27.1 µM (active)
same,Potency,[6],inactive
same,Potency,[7],inactive
OCCNCc1ccccc1,Potency,[1],inactive
same,Potency,[2],inactive
same,Potency,[3],inactive
same,Potency,[4],inactive
same,Potency,[5],inactive
same,Potency,[6],inactive
same,Potency,[7],inactive
CC1OC(=O)C(C)OC1=O (stereo unspecified),Potency,[1],inactive
same,Potency,[2],inactive
same,Potency,[3],inactive
same,Potency,[4],inactive
same,Potency,[5],inactive
same,Potency,[6],inactive
same,Potency,[7],inactive
C=CC1CC2C=CC1C2 (stereo unspecified),Potency,[1],inactive
same,Potency,[2],inactive
same,Potency,[3],inactive
same,Potency,[4],inactive
same,Potency,[5],inactive
same,Potency,[6],inactive
same,Potency,[7],inactive
C/C=C/C(=O)CC,"viability change, negative = cytotoxic",[1],3.2% [at 19 µM]
same,"activity change, negative = inhibition",[2],3.1% [at 23.6 µM]
same,"viability change, negative = cytotoxic",[3],4.38% [at 19 µM]
same,"activity change, negative = cytotoxicity",[4],0.0894% [at 19 µM]
same,"activity, negative = inhibition",[5],-5.29% [at 19 µM]
same,Potency,[6],inactive
same,"viability change, negative = cytotoxic",[7],7.3% [at 19 µM]
COc1cc(Cl)c(OC)cc1N,Potency,[1],inactive
same,Potency,[2],inactive
same,Potency,[3],inactive
CCOC(=O)C(=O)CCc1ccccc1,Potency,[1],inactive
same,Potency,[2],inactive
same,Potency,[3],inactive
same,Potency,[4],inactive
same,Potency,[5],inactive
same,Potency,[6],inactive
same,Potency,[7],inactive
O=C1CCC(=O)O1,Potency,[1],inactive
same,Potency,[2],inactive
same,Potency,[3],inactive
same,Potency,[4],inactive
same,Potency,[5],inactive
same,Potency,[6],inactive
same,Potency,[7],inactive
same,Potency,[8],inactive
same,Potency,[9],inactive
CCCCCCCCCc1ccc(OCCOCCO)cc1,Potency,[1],10.2 µM (active)
same,Potency,[2],inactive
same,Potency,[3],6.44 µM (active)
same,Potency,[4],5.74 µM (active)
same,Potency,[5],inactive
same,Potency,[6],inactive
same,Potency,[7],10.2 µM (active)
Nc1ccc([N+](=O)[O-])c(C(F)(F)F)c1,Potency,[1],inactive
same,Potency,[2],inactive
same,Potency,[3],inactive
same,Potency,[4],inactive
same,Potency,[5],inactive
same,Potency,[6],inactive
same,Potency,[8],inactive
same,Potency,[9],inactive
same,Potency,[10],inactive
COc1ccc(S(=O)(=O)N2C(=O)[C@@](c3ccccc3OC)(N3C[C@H](O)C[C@H]3C(=O)N(C)C)c3cc(Cl)ccc32)c(OC)c1,Potency,[1],30.6 µM (active)
same,Potency,[2],inactive
same,Potency,[3],30.6 µM (active)
same,Potency,[4],24.3 µM (active)
same,Potency,[5],inactive
same,Potency,[7],30.6 µM (active)
c1ccc(CNCCNCc2ccccc2)cc1,Potency,[1],inactive
same,Potency,[2],inactive
same,Potency,[3],inactive
same,Potency,[4],inactive
same,Potency,[5],inactive
same,Potency,[6],inactive
same,Potency,[7],inactive
same,Potency,[10],inactive
COc1ccnc(CS(=O)c2nc3ccc(OC(F)F)cc3[nH]2)c1OC (stereo unspecified),Potency,[1],inactive
same,Potency,[2],inactive
same,Potency,[3],inactive
same,Potency,[4],inactive
same,Potency,[5],inactive
same,Potency,[6],inactive
same,Potency,[7],inactive
same,Potency,[10],inactive
CCCCC(=O)OCC(=O)[C@H]1[C@H](C)C[C@H]2[C@@H]3C[C@H](F)C4=CC(=O)C=C[C@]4(C)[C@@]3(F)[C@@H](O)C[C@@]21C,Potency,[1],inactive
same,Potency,[2],inactive
same,Potency,[3],inactive
same,Potency,[4],inactive
same,Potency,[5],inactive
same,Potency,[6],inactive
same,Potency,[7],inactive
same,Potency,[10],inactive
C=C1C(=C/C=C2\CCC[C@]3(C)[C@@H]([C@H](C)/C=C/[C@@H](O)C4CC4)CC[C@@H]23)C[C@@H](O)C[C@@H]1O,Potency,[1],29.8 µM (active)
same,Potency,[2],inactive
same,Potency,[3],inactive
same,Potency,[4],inactive
same,Potency,[5],inactive
same,Potency,[8],29.8 µM (active)
same,Potency,[9],inactive
Cc1cccc(C)c1NC(=O)CN(CC(=O)O)CC(=O)O,Potency,[1],inactive
same,Potency,[2],inactive
same,Potency,[3],inactive
same,Potency,[4],inactive
same,Potency,[5],inactive
same,Potency,[6],inactive
same,Potency,[10],inactive
COS(=O)(=O)C(F)(F)F,Potency,[1],inactive
same,Potency,[2],inactive
same,Potency,[3],inactive
same,Potency,[4],inactive
same,Potency,[5],inactive
same,Potency,[6],inactive
same,Potency,[7],inactive
same,Potency,[10],inactive
CC[N+]1(CC)CCC(=C(c2ccccc2)c2ccccc2)C1C (stereo unspecified),Potency,[1],inactive
same,Potency,[2],inactive
same,Potency,[3],inactive
same,Potency,[4],inactive
same,Potency,[5],inactive
same,Potency,[6],inactive
same,Potency,[7],inactive
same,Potency,[10],inactive
CCCCCCCN,Potency,[1],inactive
same,Potency,[2],inactive
same,Potency,[3],inactive
same,Potency,[4],inactive
same,Potency,[5],inactive
same,Potency,[6],inactive
same,Potency,[7],inactive
same,Potency,[10],inactive
O=C(O)C1(C(=O)O)CCC1.[NH2-].[NH2-].[Pt+2],Potency,[1],inactive
same,Potency,[2],inactive
same,Potency,[3],inactive
same,Potency,[4],inactive
same,Potency,[5],inactive
same,Potency,[10],inactive
CCCCCCCCCCCC(=O)OC[C@@H](O)[C@H]1OC[C@H](OCCO)[C@H]1OCCO,Potency,[1],inactive
same,Potency,[2],inactive
same,Potency,[3],inactive
same,Potency,[4],inactive
same,Potency,[5],inactive
same,Potency,[6],inactive
same,Potency,[7],inactive
same,Potency,[10],inactive
CN1Cc2cc(C(=O)N3CCC(C4CCNCC4)CC3)ccc2NC(CC(=O)O)C1=O (stereo unspecified),Potency,[1],inactive
same,Potency,[2],inactive
same,Potency,[3],inactive
same,Potency,[4],inactive
same,Potency,[6],inactive
same,Potency,[7],inactive
same,Potency,[8],inactive
same,Potency,[9],inactive
CCOC(=O)C(F)(F)F,Potency,[1],inactive
same,Potency,[2],inactive
same,Potency,[3],inactive
same,Potency,[4],inactive
same,Potency,[5],inactive
same,Potency,[6],inactive
same,Potency,[7],inactive
same,Potency,[10],inactive
CCCCCCCCCOS(=O)(=O)O,Potency,[1],inactive
same,Potency,[2],inactive
same,Potency,[3],inactive
same,Potency,[4],inactive
same,Potency,[5],inactive
same,Potency,[6],inactive
same,Potency,[7],inactive
same,Potency,[10],inactive
CCC(C)(C)CC,Potency,[1],inactive
same,Potency,[2],inactive
same,Potency,[3],inactive
same,Potency,[4],inactive
same,Potency,[5],inactive
same,Potency,[6],inactive
same,Potency,[7],inactive
same,Potency,[9],inactive
CN1C[C@H]2c3ccccc3Oc3ccc(Cl)cc3[C@@H]2C1,Potency,[1],inactive
same,Potency,[2],inactive
same,Potency,[3],inactive
same,Potency,[4],inactive
same,Potency,[5],inactive
same,Potency,[8],inactive
same,Potency,[9],inactive
same,Potency,[10],inactive
